# From PubChem BioAssay (NCI)
# The panel holds about 79,000 compounds, 15% with a hit somewhere; the sample as a whole holds those more often. A number with no mark means an inactive call. Calls of active or inactive are those of the source. Cut-off read from the data, not from the text of the source: active = growth inhibition above about 70%; inactive = the rest.
# Columns and labels:
# [1] = NCI Yeast Anticancer Drug Screen. Data for the wt1 strain (AID 149);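 note: 0% = growth of vehicle-treated wt1 cultures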; settings: S. cerevisiae wt1 strain (SPY 50644) growth inhibition, hits give high values
# In short: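 Measured: growth of wt1 yeast under compound versus vehicle treatment, reported as inhibition.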
# [2] = NCI Yeast Anticancer Drug Screen. Data for the rad50EPP+ strain (AID 151);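 note: 0% = growth of vehicle-treated control cultures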; settings: S. cerevisiae rad50 mutant strain, hits give high values
# In short: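 Measured: growth inhibition of rad50EPP+ yeast. Reference: vehicle-treated controls. Screen uses strains with defined genetic alterations in DNA damage repair or cell cycle control.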
# [3] = NCI Yeast Anticancer Drug Screen. Data for the mgt1 strain (AID 153); settings: S. cerevisiae mgt1 mutant growth inhibition, hits give high values
# In short: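 Compounds were applied to mgt1 mutant yeast, and growth was then compared against vehicle-treated control cultures to give percent inhibition.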
# [4] = NCI Yeast Anticancer Drug Screen. Data for the rad50 strain (AID 155);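 note: 0% = growth of vehicle-only cultures of the same strain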; settings: S. cerevisiae rad50 strain growth inhibition, hits give high values
# In short: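 Growth of the mutant yeast was measured after compound exposure and referenced to vehicle-treated cultures.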
# [5] = NCI Yeast Anticancer Drug Screen. Data for the mec2-1 strain (AID 157); settings: S. cerevisiae mec2-1 strain, hits give high values
# In short: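 Compounds were applied to mec2-1 yeast cells. Their growth was then compared with that of vehicle-treated cultures to give growth inhibition.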
# [6] = NCI Yeast Anticancer Drug Screen. Data for the rad14 strain (AID 159);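 note: 0% = growth of vehicle-treated control cultures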; settings: S. cerevisiae rad14 strain growth inhibition, hits give high values
# In short: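 Here, inhibition of yeast growth was measured after compound exposure, using a strain with a genetic defect in DNA damage repair and vehicle-treated cultures as the reference.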
# [7] = NCI Yeast Anticancer Drug Screen. Data for the sgs1 mgt1 strain (AID 161);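 note: 0% = growth of cultures given vehicle only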; settings: S. cerevisiae sgs1 mgt1 strain, hits give high values
# In short: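 This yeast growth screen uses a strain with defined DNA-repair lesions; compound-treated growth is compared with vehicle-treated growth.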
# [8] = NCI Yeast Anticancer Drug Screen. Data for the CLN2oe strain (AID 163);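 note: 0% = growth of vehicle-only control cultures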; settings: S. cerevisiae CLN2oe strain, hits give high values
# In short: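 Cells of an engineered yeast line with disturbed cell-cycle regulation are treated with compound. Inhibition of growth is then calculated relative to the vehicle-treated reference.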
# [9] = NCI Yeast Anticancer Drug Screen. Data for the cln2 rad14 strain (AID 165);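 note: 0% = growth equal to vehicle treated cultures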; settings: S. cerevisiae cln2 rad14 strain, hits give high values
# In short: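 Strain: cln2 rad14 yeast, altered in cell cycle control and DNA damage repair. Read-out: growth inhibition vs vehicle.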
# [10] = NCI Yeast Anticancer Drug Screen. Data for the bub3 strain (AID 167); settings: S. cerevisiae bub3 mutant strain, hits give high values
# In short: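 Whole-cell yeast assay. The mutant strain was incubated with compounds, and growth inhibition was determined by comparison with vehicle-treated cells.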
# [11] = NCI Yeast Anticancer Drug Screen. Data for the wt2 strain (AID 169);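 note: 0% = growth of vehicle-treated yeast cultures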; settings: S. cerevisiae wt2 strain growth inhibition, hits give high values
# In short: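 Growth of compound-treated yeast is measured and expressed as inhibition relative to vehicle-only controls.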
# [12] = NCI Yeast Anticancer Drug Screen. Data for the mlh1 strain (AID 171);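 note: 0% = growth of vehicle-treated control cultures of the same strain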; settings: S. cerevisiae mlh1 strain growth inhibition, hits give high values
# In short: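 Test agents were incubated with yeast bearing a defined DNA damage repair or cell cycle control alteration; values are growth inhibition normalised to vehicle-treated cultures.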
# [13] = NCI Yeast Anticancer Drug Screen. Data for the sgs1 strain (AID 173);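 note: 0% = growth of vehicle-only control cultures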; settings: S. cerevisiae sgs1 mutant, hits give high values
# In short: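 Strain with an altered DNA repair or cell cycle pathway exposed to compound. Growth then measured. Value = inhibition versus vehicle control.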
# [14] = NCI Yeast Anticancer Drug Screen. Data for the mlh1 rad18 strain (AID 175); settings: S. cerevisiae mlh1 rad18 strain growth inhibition, hits give high values
# In short: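 A repair-deficient yeast strain is exposed to test compound, and growth is scored relative to vehicle-treated controls.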
# [15] = NCI Yeast Anticancer Drug Screen. Data for the rad18 strain (AID 177); settings: S. cerevisiae rad18 mutant growth inhibition, hits give high values
# In short: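 DNA-repair-defective yeast; compound treatment; growth inhibition scored against vehicle.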
# [16] = at 5.0 µM (retest, dose inferred, filed as 0.5)
# [17] = at 50.0 µM (retest, dose inferred, filed as 5.0)
compound,measurement,setting,value
CCOC(=O)C1=C(C(=O)OCC)C2(c3ccccc3)N(O1)c1ccccc1C2(C)C (centres undefined),growth inhibition,[1]; at 1.2 µM,-2%
same,growth inhibition,[1]; at 3.7 µM,-5%
same,growth inhibition,[1]; at 11.0 µM,-4%
same,growth inhibition,[1]; at 33.0 µM,-1%
same,growth inhibition,[1]; at 100.0 µM,54%
same,growth inhibition,[2]; at 1.2 µM,-6%
same,growth inhibition,[2]; at 3.7 µM,-7%
same,growth inhibition,[2]; at 11.0 µM,-5%
same,growth inhibition,[2]; at 33.0 µM,-6%
same,growth inhibition,[2]; at 100.0 µM,15%
same,growth inhibition,[3]; at 1.2 µM,-1%
same,growth inhibition,[3]; at 3.7 µM,0%
same,growth inhibition,[3]; at 11.0 µM,-1%
same,growth inhibition,[3]; at 33.0 µM,-3%
same,growth inhibition,[3]; at 100.0 µM,78% (active)
same,growth inhibition,[4]; at 1.2 µM,-1%
same,growth inhibition,[4]; at 3.7 µM,-2%
same,growth inhibition,[4]; [16],54%
same,growth inhibition,[4]; at 11.0 µM,-3%
same,growth inhibition,[4]; at 33.0 µM,-1%
same,growth inhibition,[4]; [17],54%
same,growth inhibition,[4]; at 50.0 µM,63%
same,growth inhibition,[4]; at 100.0 µM,67%
same,growth inhibition,[5]; at 1.2 µM,-3%
same,growth inhibition,[5]; at 3.7 µM,-3%
same,growth inhibition,[5]; [16],35%
same,growth inhibition,[5]; at 11.0 µM,-5%
same,growth inhibition,[5]; at 33.0 µM,-7%
same,growth inhibition,[5]; [17],35%
same,growth inhibition,[5]; at 50.0 µM,27.5%
same,growth inhibition,[5]; at 100.0 µM,74% (active)
same,growth inhibition,[6]; at 1.2 µM,0%
same,growth inhibition,[6]; at 3.7 µM,-4%
same,growth inhibition,[6]; at 11.0 µM,-3%
same,growth inhibition,[6]; at 33.0 µM,-8%
same,growth inhibition,[6]; at 100.0 µM,62%
same,growth inhibition,[7]; [16],71% (active)
same,growth inhibition,[7]; [17],71% (active)
same,growth inhibition,[7]; at 50.0 µM,79.8% (active)
same,growth inhibition,[8]; at 1.2 µM,-4%
same,growth inhibition,[8]; at 3.7 µM,-2%
same,growth inhibition,[8]; at 11.0 µM,-4%
same,growth inhibition,[8]; at 33.0 µM,-5%
same,growth inhibition,[8]; at 100.0 µM,79% (active)
same,growth inhibition,[9]; [16],6%
same,growth inhibition,[9]; [17],6%
same,growth inhibition,[9]; at 50.0 µM,43.3%
same,growth inhibition,[10]; at 1.2 µM,-6%
same,growth inhibition,[10]; at 3.7 µM,-5%
same,growth inhibition,[10]; [16],31%
same,growth inhibition,[10]; at 11.0 µM,8%
same,growth inhibition,[10]; at 33.0 µM,13%
same,growth inhibition,[10]; [17],31%
same,growth inhibition,[10]; at 50.0 µM,44.4%
same,growth inhibition,[10]; at 100.0 µM,77% (active)
same,growth inhibition,[11]; at 1.2 µM,-2%
same,growth inhibition,[11]; at 3.7 µM,-3%
same,growth inhibition,[11]; at 11.0 µM,-2%
same,growth inhibition,[11]; at 33.0 µM,0%
same,growth inhibition,[11]; at 100.0 µM,75% (active)
same,growth inhibition,[12]; at 1.2 µM,-3%
same,growth inhibition,[12]; at 3.7 µM,-6%
same,growth inhibition,[12]; at 11.0 µM,-5%
same,growth inhibition,[12]; at 33.0 µM,-3%
same,growth inhibition,[12]; at 100.0 µM,80% (active)
same,growth inhibition,[13]; at 1.2 µM,-5%
same,growth inhibition,[13]; at 3.7 µM,-5%
same,growth inhibition,[13]; at 11.0 µM,-6%
same,growth inhibition,[13]; at 33.0 µM,-2%
same,growth inhibition,[13]; at 100.0 µM,81% (active)
same,growth inhibition,[14]; [16],32%
same,growth inhibition,[14]; [17],32%
same,growth inhibition,[14]; at 50.0 µM,15.4%
same,growth inhibition,[15]; at 1.2 µM,-4%
same,growth inhibition,[15]; at 3.7 µM,-11%
same,growth inhibition,[15]; at 11.0 µM,-12%
same,growth inhibition,[15]; at 33.0 µM,-4%
same,growth inhibition,[15]; at 100.0 µM,68%
CC1=C2C(=C[C@@](C)(CO)[C@@H]2O)C(=O)[C@](C)(O)C12CC2,growth inhibition,[1]; at 1.2 µM,1%
same,growth inhibition,[1]; at 3.7 µM,-1%
same,growth inhibition,[1]; at 11.0 µM,0%
same,growth inhibition,[1]; at 33.0 µM,0%
same,growth inhibition,[1]; at 100.0 µM,25%
same,growth inhibition,[2]; at 1.2 µM,-3%
same,growth inhibition,[2]; at 3.7 µM,-1%
same,growth inhibition,[2]; at 11.0 µM,1%
same,growth inhibition,[2]; at 33.0 µM,-2%
same,growth inhibition,[2]; at 100.0 µM,1%
same,growth inhibition,[3]; at 1.2 µM,-3%
same,growth inhibition,[3]; at 3.7 µM,-1%
same,growth inhibition,[3]; at 11.0 µM,0%
same,growth inhibition,[3]; at 33.0 µM,2%
same,growth inhibition,[3]; at 100.0 µM,0%
same,growth inhibition,[4]; at 1.2 µM,2%
same,growth inhibition,[4]; at 3.7 µM,2%
same,growth inhibition,[4]; at 11.0 µM,11%
same,growth inhibition,[4]; at 33.0 µM,31%
same,growth inhibition,[4]; at 50.0 µM,33.8%
same,growth inhibition,[4]; at 100.0 µM,70% (active)
same,growth inhibition,[5]; at 1.2 µM,0%
same,growth inhibition,[5]; at 3.7 µM,0%
same,growth inhibition,[5]; at 11.0 µM,1%
same,growth inhibition,[5]; at 33.0 µM,13%
same,growth inhibition,[5]; at 50.0 µM,22.9%
same,growth inhibition,[5]; at 100.0 µM,48%
same,growth inhibition,[6]; at 1.2 µM,1%
same,growth inhibition,[6]; at 3.7 µM,-1%
same,growth inhibition,[6]; at 11.0 µM,4%
same,growth inhibition,[6]; at 33.0 µM,13%
same,growth inhibition,[6]; at 100.0 µM,41%
same,growth inhibition,[7]; at 50.0 µM,44%
same,growth inhibition,[8]; at 1.2 µM,-5%
same,growth inhibition,[8]; at 3.7 µM,-8%
same,growth inhibition,[8]; at 11.0 µM,-10%
same,growth inhibition,[8]; at 33.0 µM,-13%
same,growth inhibition,[8]; at 100.0 µM,-5%
same,growth inhibition,[9]; at 50.0 µM,22.6%
same,growth inhibition,[10]; at 1.2 µM,-4%
same,growth inhibition,[10]; at 3.7 µM,-5%
same,growth inhibition,[10]; at 11.0 µM,-7%
same,growth inhibition,[10]; at 33.0 µM,-10%
same,growth inhibition,[10]; at 50.0 µM,-41%
same,growth inhibition,[10]; at 100.0 µM,-12%
same,growth inhibition,[11]; at 1.2 µM,-2%
same,growth inhibition,[11]; at 3.7 µM,0%
same,growth inhibition,[11]; at 11.0 µM,0%
same,growth inhibition,[11]; at 33.0 µM,0%
same,growth inhibition,[11]; at 100.0 µM,1%
same,growth inhibition,[12]; at 1.2 µM,0%
same,growth inhibition,[12]; at 3.7 µM,1%
same,growth inhibition,[12]; at 11.0 µM,2%
same,growth inhibition,[12]; at 33.0 µM,3%
same,growth inhibition,[12]; at 100.0 µM,7%
same,growth inhibition,[13]; at 1.2 µM,3%
same,growth inhibition,[13]; at 3.7 µM,10%
same,growth inhibition,[13]; at 11.0 µM,24%
same,growth inhibition,[13]; at 33.0 µM,50%
same,growth inhibition,[13]; at 100.0 µM,73% (active)
same,growth inhibition,[14]; at 50.0 µM,11.7%
same,growth inhibition,[15]; at 1.2 µM,37%
same,growth inhibition,[15]; at 3.7 µM,74% (active)
same,growth inhibition,[15]; at 11.0 µM,90% (active)
same,growth inhibition,[15]; at 33.0 µM,93% (active)
same,growth inhibition,[15]; at 100.0 µM,95% (active)
